{"source": "PubChem BioAssay AID686979", "about": "(National Center for Advancing Translational Sciences (NCATS), 2013)", "note": "In all, about 420,000 compounds went through this assay and about 50,000 (12%) were called active. Entries that show only a call come without a potency. Another 26% or so got no clear call; they are omitted. Calls come from the whole dose curve; as a rule, active = well fitted inhibition curve with a large enough effect; inconclusive = small, poorly fitted or top-dose-only effect; inactive = flat fitted curve, though single readings scatter. For the sample, actives were picked, then their nearest neighbours and some compounds at random. Potency is the fitted concentration of half-maximal effect."}
{"assay": "qHTS for Inhibitors of human tyrosyl-DNA phosphodiesterase 1 (TDP1): qHTS in cells in presence of CPT; note: nearly all actives have a fitted effect of over 55% in size", "conditions": "chicken DT40 Tdp1-/-;hTDP1 cells + 20 nM CPT, ATP luminescence, 48 h; series mostly up to 46.2 µM", "in_short": "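Cell growth measured by CellTiter-Glo luminescence after a minimum 48 h, 37 C compound exposure with 20 nM CPT in Tdp1-knockout DT40 cells stably expressing hTDP1, seeded 400/well; qHTS titration format.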"}
{"smiles": "COc1ccc(C(=O)Nc2cccc(/C=C(/CCC(=O)O)c3nc4ccccc4s3)c2)cc1", "Potency": "inactive"}
{"smiles": "Cc1cc(C(=O)Nc2cccc(C(F)(F)F)c2)c2c(C)nn(-c3cccc(F)c3)c2n1", "Potency": "18.4 µM (active)"}
{"smiles": "CC(C)(C)n1nnnc1C(c1ccc(F)cc1)N1CCN(Cc2ccc3c(c2)OCO3)CC1", "note": "(configuration not stated)", "Potency": "inactive"}
{"smiles": "O=C(N[C@H]1CC[C@H](CC(=O)N2CCCCC2)O[C@@H]1CO)c1cccc(F)c1", "Potency": "inactive"}
{"smiles": "CC(C)NC(=S)Nc1cccc2cnccc12", "Potency": "inactive"}
{"smiles": "COc1ccc(C(=O)NC(=S)NNC(=O)c2c(-c3ccccc3)noc2C)cc1", "Potency": "inactive"}
{"smiles": "CCCCn1c(N)c(N(CC(C)C)C(=O)C2CSC3(C)CCC(=O)N23)c(=O)[nH]c1=O", "note": "(configuration not stated)", "Potency": "inactive"}
{"smiles": "CCOC(=O)c1sc(C)c2c1NC(C)(c1cccc3ccccc13)NC2=O", "note": "(configuration not stated)", "Potency": "25.9 µM (active)"}
{"smiles": "CC(=O)c1c(OCC(=O)N(C)C2CCCCC2)ccc2c(C)cc(=O)oc12", "Potency": "inactive"}
{"smiles": "CC1CCN(C(=O)CCc2nnc3ccc(NCc4ccco4)nn23)CC1", "Potency": "inactive"}
{"smiles": "CC(C)C(OC(=O)c1cccs1)C(=O)NC1CCCCC1", "note": "(configuration not stated)", "Potency": "inactive"}
{"smiles": "CCCCn1c(N)c(N(CCOC)C(=O)c2sc3ccccc3c2Cl)c(=O)[nH]c1=O", "Potency": "inactive"}
{"smiles": "O=C(NCc1ccccc1)C(c1cccnc1)N(C(=O)c1csnn1)c1ccc(F)cc1", "note": "(configuration not stated)", "Potency": "inactive"}
{"smiles": "CC(NC(=O)Cn1cc(C(F)(F)F)cc(Cl)c1=O)c1ccccc1", "note": "(configuration not stated)", "Potency": "inactive"}
{"smiles": "N#C/C(=C(\\O)C(F)(F)F)c1nnc2n1CCCCC2", "Potency": "inactive"}
{"smiles": "C=CCOc1ccc(/C=C/C(=O)OCC(=O)NCC2CCCO2)cc1", "note": "(configuration not stated)", "Potency": "inactive"}
{"smiles": "Cc1cc(C)c2c3c(sc2n1)C(c1ccccc1)C(C#N)=C(N)O3", "note": "(configuration not stated)", "Potency": "inactive"}
{"smiles": "CCCCC(=O)OC1=CN(Cc2ccccc2)S(=O)(=O)c2ccccc21", "Potency": "inactive"}
{"smiles": "CC(C)c1ccc(C(=O)OC2CCOC2=O)cc1", "note": "(configuration not stated)", "Potency": "inactive"}
{"smiles": "CC(=O)Nc1ccc(S(=O)(=O)N2CCN(S(=O)(=O)c3cccs3)CC2)cc1", "Potency": "inactive"}
{"smiles": "COc1ccc(CCN(C)C(=O)C2CCCN(Cc3ccc(OC)c(OC)c3)C2)cc1OC", "note": "(configuration not stated)", "Potency": "inactive"}
{"smiles": "COc1ccc(NC(=O)C2=CC(c3ccc(OC)c(OC)c3)=NS(=O)(=O)N2C)cc1", "Potency": "23.1 µM (active)"}
{"smiles": "CC(=O)Nc1cccc(Nc2ccc(C#N)cc2)c1", "Potency": "inactive"}
{"smiles": "Nc1nonc1-n1nnc(C(=O)N/N=C/C2CCCCC2)c1-c1ccccc1", "Potency": "inactive"}
{"smiles": "Cc1ccccc1N1CCN(CCCN2C(=O)C3CCCCN3C2=O)CC1", "note": "(configuration not stated)", "Potency": "inactive"}
{"smiles": "Cc1ccc(NC(=O)c2cccnc2C(=O)Nc2ccc(C)cc2)cc1", "Potency": "inactive"}
{"smiles": "O=c1cc(CN2CCN(c3cccc(Cl)c3)CC2)c2cc3c(cc2o1)CCCC3", "Potency": "inactive"}
{"smiles": "CCC1(CC)NC(=O)N(Cc2nc3ccccc3s2)C1=O", "Potency": "inactive"}
{"smiles": "O=C(COC(=O)C12CC3CC(CC(O)(C3)C1)C2)NC12CC3CC(CC(C3)C1)C2", "Potency": "inactive"}
{"smiles": "CCOC(=O)C1CCN(c2ncnc3c2oc2ccc(Br)cc23)CC1", "Potency": "inactive"}
{"smiles": "CCNC(=O)C1(C)CCCN1C(=O)c1ccc(N(C)C)cc1", "note": "(configuration not stated)", "Potency": "inactive"}
{"smiles": "Cc1ccc2sc(NNC(=O)c3ccc4c(c3)OCCO4)nc2c1C", "Potency": "inactive"}
{"smiles": "FC(F)Oc1ccccc1C1CC(c2ccc(Br)s2)Nc2ncnn21", "note": "(configuration not stated)", "Potency": "11.6 µM (active)"}
{"smiles": "COc1ccccc1CNC(=O)Cn1cc2c(n1)CCCC2", "Potency": "inactive"}
{"smiles": "CCOC(=O)CN1CCC(c2ccccc2)CC1", "Potency": "inactive"}
{"smiles": "CCOC(=O)n1c(SCC(=O)N(CC)CC)nc2ccccc21", "Potency": "inactive"}
{"smiles": "CCc1nc2c(OCCOc3ccccc3)cccn2c1N(C)C(=O)c1cccs1", "Potency": "25.9 µM (active)"}
{"smiles": "C=C(C)Cn1c(N2CCCC2)nc2c1c(=O)[nH]c(=O)n2C", "Potency": "inactive"}
{"smiles": "O=C1CC[C@@H]2CC3(C[C@@H]4CCN1[C@H]24)Nc1cc([N+](=O)[O-])ccc1NC3=NC1CCCCC1", "note": "(some centres not stated)", "Potency": "inactive"}
{"smiles": "C/C(=N\\NC(=O)Cc1ccc(Cl)cc1)c1ccccn1", "Potency": "1.46 µM (active)"}
{"smiles": "Cc1cccc(NC(=O)CSc2nnc(-c3ccco3)o2)c1", "Potency": "inactive"}
{"smiles": "Cn1c(=O)nc2n(-c3ccc(Br)cc3)c3cccc(Cl)c3cc-2c1=O", "Potency": "inactive"}
{"smiles": "CCCCN1C(N)=NC[C@@H]1CC1CCCCC1", "Potency": "23.1 µM (active)"}
{"smiles": "Cc1ccc(-c2nnc3c4ccccc4c(C)nn23)cc1NC(=O)c1cccc(Br)c1", "Potency": "inactive"}
{"smiles": "Cc1cc(Nc2ccccc2)nc(N)n1", "Potency": "inactive"}
{"smiles": "Cc1cc(C(=O)N/N=C\\C(Br)=C\\c2ccccc2)c(C)o1", "Potency": "8.2 µM (active)"}
{"smiles": "COc1ccc(Nc2nc(=O)[nH]nc2C)cc1", "Potency": "inactive"}
{"smiles": "CC(C=Cc1ccccc1)=NNS(=O)(=O)c1ccc([N+](=O)[O-])cc1", "Potency": "inactive"}
{"smiles": "Nc1ccc(-n2nncc2-c2ccco2)cc1", "Potency": "inactive"}
{"smiles": "CCNC(=O)C1CCCN(C(=O)c2cc(F)ccc2C)CC1", "note": "(configuration not stated)", "Potency": "inactive"}
{"smiles": "COCCNc1nc(N)c([N+](=O)[O-])c(N2CCCCCC2)n1", "Potency": "inactive"}
{"smiles": "CCN(CC)CCCNC(=O)Cn1cnc2sc(C)c(S(=O)(=O)N3CCN(c4ncccn4)CC3)c2c1=O", "Potency": "inactive"}
{"smiles": "CCCC(=O)N(CCN1CCOCC1)c1nc2ccc(OCC)cc2s1", "Potency": "inactive"}
{"smiles": "COc1cccc(/C=N/NC(=O)c2[nH]nc3c2CCc2ccccc2-3)c1O", "Potency": "2.31 µM (active)"}
{"smiles": "Cc1ccc(C(=O)Cc2nnc(C)s2)cc1", "Potency": "inactive"}
{"smiles": "CC(=O)Nc1ccc(NC(=O)c2sc3nc4c(c(-c5ccc(C)cc5)c3c2N)CCC4)cc1", "Potency": "inactive"}
{"smiles": "COc1ccc(C(=O)COC(=O)C(O)c2ccccc2)c(OC)c1", "note": "(configuration not stated)", "Potency": "inactive"}
{"smiles": "CCOC(=O)c1sc2nc(C)nc(Nc3ccc(OC)c(OC)c3)c2c1C", "Potency": "inactive"}
{"smiles": "CN(C)c1ccc(CNC23CN4CN(CN(C4)C2)C3)cc1", "Potency": "8.2 µM (active)"}
{"smiles": "CC1(C)C=Cc2c(ccc(C(=O)/C=C/c3ccccc3)c2O)O1", "Potency": "7.94 µM (active)"}
{"smiles": "CCOC(=O)[C@H]1[C@H]2COc3cc(OC)ccc3[C@@H]2N2C(=O)N(c3ccc(Br)cc3)C(=O)[C@@]12C", "Potency": "25.9 µM (active)"}
{"smiles": "COc1ccc(NC(=O)COC(=O)C2COc3ccccc3O2)cc1", "note": "(configuration not stated)", "Potency": "inactive"}
{"smiles": "CN(CC(=O)Nc1ccccc1Cl)C(=O)COc1cccc2c1OC(C)(C)C2", "Potency": "inactive"}
{"smiles": "COc1ccc(-c2cc(-c3nc(-c4cc(OC)c(OC)c(OC)c4)no3)[nH]n2)c(OC)c1", "Potency": "20.6 µM (active)"}
{"smiles": "CC(C)Oc1ccc(S(=O)(=O)N2CCOCC2)cc1NC(=O)C1CCCC1", "Potency": "inactive"}
{"smiles": "CC1CN/C(=C\\C(=O)c2ccc(Br)cc2)C(=O)N1", "note": "(configuration not stated)", "Potency": "inactive"}
{"smiles": "Cc1cccc(-n2c(SCC(=O)Nc3cccc(S(=O)(=O)NC4=NCCCCC4)c3)nc3ccccc3c2=O)c1C", "Potency": "5.17 µM (active)"}
{"smiles": "COc1cccc(NC(=O)N2C3CCCC2CC(NC(C)=O)C3)c1", "note": "(configuration not stated)", "Potency": "inactive"}
{"smiles": "C/C(=N\\NC(=O)Cc1ccccc1[N+](=O)[O-])c1cccnc1", "Potency": "inactive"}
{"smiles": "COc1ccc(-c2nc(CS(=O)CC(=O)N3CCc4ccccc4C3)c(C)o2)cc1", "note": "(configuration not stated)", "Potency": "16.4 µM (active)"}
{"smiles": "CC(C)(C)c1ccccc1NC(=O)CN1C(=O)NC2(CCCC2)C1=O", "Potency": "inactive"}
{"smiles": "CCCCCc1ccc(-c2cn(Cc3ccc4ccccc4c3)nn2)cc1", "Potency": "inactive"}
{"smiles": "COc1cccc(C(=O)n2ccc(-c3cccs3)n2)c1", "Potency": "inactive"}
{"smiles": "C=CCNc1scc(-c2ccccc2)[n+]1CC=C", "Potency": "inactive"}
{"smiles": "COc1cccc(NC(=O)CN(C)C(=O)Cc2ccc(Cl)cc2Cl)c1", "Potency": "inactive"}
{"smiles": "CCOC(=O)c1ccc(S(=O)(=O)N(CCO)Cc2cc3cc(OC)c(OC)cc3[nH]c2=O)cc1", "Potency": "inactive"}
{"smiles": "S=C(NCCc1ccccc1)Nc1ccccc1", "Potency": "inactive"}
{"smiles": "CNN/C(N=Cc1ccc([N+](=O)[O-])s1)=N\\S(=O)(=O)c1cc(C)c(Cl)cc1SCc1ccccc1", "Potency": "1.16 µM (active)"}
{"smiles": "CC[C@]12c3[nH]c4ccc(OC)cc4c3CCN1C(=O)C(CC(=O)NCc1ccco1)C[C@@H]2C(=O)N1CCN(C(=O)C2CC2)CC1", "note": "(some centres not stated)", "Potency": "inactive"}
{"smiles": "Cc1ccc2c(c1)N(C(=O)CCC(=O)NCc1cccnc1)CCO2", "Potency": "inactive"}
{"smiles": "Cc1nnsc1C(=O)N/N=C/c1cccc(C(F)(F)F)c1", "Potency": "inactive"}
{"smiles": "CC(=O)Nc1ccc2nc(NC(=O)CS(=O)(=O)c3ccc(F)cc3)sc2c1", "Potency": "inactive"}
{"smiles": "C[C@@H]1CN([C@H](C)CO)C(=O)CCCn2cc(nn2)CO[C@H]1CN(C)S(=O)(=O)c1ccc(Oc2ccccc2)nc1", "Potency": "inactive"}
{"smiles": "COc1ccc(S(=O)(=O)NCCc2c[nH]c3ccccc23)cc1OC", "Potency": "inactive"}
{"smiles": "O=C(NC1CC(=O)N(c2ccc(F)cc2)C1)C1CCCCC1", "note": "(configuration not stated)", "Potency": "inactive"}
{"smiles": "Cc1ccccc1CN1CCC(CNC(=O)c2cc3ccc4cccnc4c3[nH]2)CC1", "Potency": "16.4 µM (active)"}
{"smiles": "CCCCN(C)CCNC(=O)C1CCCN(S(=O)(=O)c2cccc3nsnc23)C1", "note": "(configuration not stated)", "Potency": "inactive"}
{"smiles": "Cc1ccc(C(=O)N/C(=C\\c2cn(C)c3ccccc23)C(=O)N2CCN(C)CC2)cc1", "Potency": "inactive"}
{"smiles": "CN1CCN(Cc2c(C(=O)N3CCc4ccccc4C3)nc3ccc(Cl)cn23)CC1", "Potency": "inactive"}
{"smiles": "CC(=NCc1ccco1)C1=C(O)c2ccccc2C1=O", "Potency": "inactive"}
{"smiles": "Cc1cc(C)cc(NC(=O)CSc2oc(-c3ccccc3)nc2S(=O)(=O)c2ccc(Cl)cc2)c1", "Potency": "5.17 µM (active)"}
{"smiles": "Cc1ccc(-c2csc(C(C#N)=C(O)CN3CCN(C(=O)c4ccco4)CC3)n2)cc1", "Potency": "inactive"}
{"smiles": "Nc1nc(-c2ccccc2)cc(-c2ccccc2)n1", "Potency": "16.4 µM (active)"}
{"smiles": "O=C(CSc1nc(-c2ccco2)cc(C(F)(F)F)n1)NCc1cccs1", "Potency": "inactive"}
{"smiles": "C/C(=N\\Nc1nc(Nc2ccccc2)nc(N2CCOCC2)n1)c1cccs1", "Potency": "23.1 µM (active)"}
{"smiles": "COc1ccc(OCCn2ccnc2C)cc1", "Potency": "inactive"}
{"smiles": "CCOC(=O)c1ccc(-n2c(CCC(=O)O)ccc2-c2ccccc2)cc1", "Potency": "inactive"}
{"smiles": "Cc1ccc(S(=O)(=O)NCC(=O)NNC(=O)c2ccc(Br)cc2)cc1C", "Potency": "inactive"}
{"smiles": "Cc1cc(C)n(-c2ccc3nncn3n2)n1", "Potency": "inactive"}
{"smiles": "Cc1ccnc(NS(=O)(=O)c2ccc(NC(=O)c3oc4ccccc4c3C)cc2)n1", "Potency": "inactive"}
{"smiles": "COC(=O)c1ccc(NC(=O)CSc2nncn2-c2cccnc2)cc1", "Potency": "inactive"}
{"smiles": "NC1=NC2(CCCCC2)N(c2ccc(F)cc2F)C(N)=N1", "Potency": "inactive"}
